Data as given in article PMC4336329 (PLoS ONE, 2015).
Among all 310,000 compounds or so, about 2,200 (0.71%) showed an effect of 50% or more. The effect is printed as a negative number. Shown is part of a subset that was picked to be rich in strong results.

molecular target: human ether-à-go-go-related gene (hERG) potassium channel (human, UniProt Q12809); assay: primary screen, population patch clamp on CHO cells stably expressing hERG; higher = less effect of the substance
Sequence (Q12809 whole entry, looked up): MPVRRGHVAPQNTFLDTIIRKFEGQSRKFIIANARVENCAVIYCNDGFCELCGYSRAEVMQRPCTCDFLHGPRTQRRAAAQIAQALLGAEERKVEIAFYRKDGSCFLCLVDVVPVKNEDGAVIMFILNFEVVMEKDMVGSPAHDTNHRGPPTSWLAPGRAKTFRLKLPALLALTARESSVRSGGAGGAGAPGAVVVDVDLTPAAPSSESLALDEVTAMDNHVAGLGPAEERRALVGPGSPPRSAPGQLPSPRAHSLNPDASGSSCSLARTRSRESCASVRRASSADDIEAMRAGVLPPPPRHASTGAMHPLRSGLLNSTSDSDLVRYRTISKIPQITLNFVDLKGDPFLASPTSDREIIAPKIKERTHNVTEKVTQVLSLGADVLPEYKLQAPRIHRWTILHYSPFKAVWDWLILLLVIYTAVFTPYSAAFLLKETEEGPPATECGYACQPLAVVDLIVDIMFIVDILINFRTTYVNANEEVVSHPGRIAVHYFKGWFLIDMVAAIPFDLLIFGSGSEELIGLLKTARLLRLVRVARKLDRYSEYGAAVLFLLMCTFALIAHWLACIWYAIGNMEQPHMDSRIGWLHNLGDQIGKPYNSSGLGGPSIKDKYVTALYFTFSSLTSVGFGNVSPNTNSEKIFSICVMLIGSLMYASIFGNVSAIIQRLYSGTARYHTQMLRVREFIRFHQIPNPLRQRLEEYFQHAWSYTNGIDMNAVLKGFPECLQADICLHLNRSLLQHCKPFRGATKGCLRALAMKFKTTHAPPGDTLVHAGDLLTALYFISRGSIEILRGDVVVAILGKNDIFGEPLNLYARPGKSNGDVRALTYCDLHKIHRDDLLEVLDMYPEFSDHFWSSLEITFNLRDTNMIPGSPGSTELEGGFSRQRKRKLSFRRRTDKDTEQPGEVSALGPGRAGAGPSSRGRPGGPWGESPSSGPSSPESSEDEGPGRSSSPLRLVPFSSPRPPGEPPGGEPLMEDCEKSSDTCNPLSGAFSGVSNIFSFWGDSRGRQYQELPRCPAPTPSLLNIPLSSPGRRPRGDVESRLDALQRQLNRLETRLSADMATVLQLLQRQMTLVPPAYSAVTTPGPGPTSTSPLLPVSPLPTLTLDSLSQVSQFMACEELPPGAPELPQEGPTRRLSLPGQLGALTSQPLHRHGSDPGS

Row | SMILES | hERG current change (%, negative = inhibition) at 1uM [%]
1 | COc1cccc(CN2CCCC(C(=O)c3ccc4c(c3)OCO4)C2)c1O (stereo not shown) | -44.6
2 | COc1ccccc1N1CCc2c(C)nc3c(OC)cccc3c21 | -23.1
3 | COc1ccc(C(=O)N2CCN(Cc3ccccc3)CC2)cc1[N+](=O)[O-] | -22.3
4 | O=c1ccc(-c2nc3ccccc3n2Cc2ccccc2Cl)c[nH]1 | 4.18
5 | c1nc(NCC2(N3CCOCC3)CCCCC2)c2ccsc2n1 | -54.5
6 | Cl.c1ccc(Nc2c3c(nc4ccccc24)CCC3)cc1 | -33.1
7 | CN1CCN(c2ccccc2NC(=O)c2ccc(-c3cccc([N+](=O)[O-])c3)o2)CC1 | -0.213
8 | Cc1ccc(NC(=O)CCC(=O)NNC(=O)COc2ccccc2)c(C)c1 | 7.32
9 | O=S1(=O)CCC(NCC2CCCO2)C1 (stereo not shown) | 12.9
10 | CCCOc1cccc(C(=O)N(Cc2ccco2)C2CCS(=O)(=O)C2)c1 (stereo not shown) | 3.56
11 | COC(=O)C1=CN(Cc2ccccc2)C=C(C(=O)OC)C1c1ccc(O)c(OC)c1 | 17.4
12 | Cl.O=C(OCCN1CCOCC1)c1ccc2c(c1)OCCO2 | 8.19
13 | COc1ccc(C(=O)NC2CC2)cc1OC1CCN(Cc2ccc(Cl)cc2)CC1 | -86.8
14 | CC(NC(=O)c1ccccc1)c1nc2ccccc2n1Cc1ccc(C#N)cc1 (stereo not shown) | -35.6
15 | Cc1cccc(NC(=O)CSc2cccc3cccnc23)c1C | 13.9
16 | COC(=O)c1ccc(CN2CCC(CO)(CCOc3ccccc3)CC2)cc1 | -81.7
17 | CCOC(=O)CCNC(=O)N1CCCC(CNS(=O)(=O)Cc2ccccc2)C1 (stereo not shown) | 8.76
18 | CCC(=O)c1ccc(N2CCN(C(=O)COc3ccccc3F)CC2)c(F)c1 | -19.1
19 | O=c1c2ccccc2nc2n1CC/C2=C\N1CCN(c2ccc([N+](=O)[O-])cc2)CC1 | -62.1
20 | CCc1ccc(CN2CCC(n3nccc3NC(=O)c3ccccc3)CC2)o1 | -6.11
21 | O=[N+]([O-])c1ccc(S(=O)(=O)N2CCN(c3ccnc4cc(Cl)ccc34)CC2)cc1 | -77.8
22 | COc1cccc(CC2(CO)CCCN(Cc3ccc(C)s3)C2)c1 (stereo not shown) | -10.6
23 | CCCOc1ccccc1N/C(N)=N/c1nc(C)cc(C)n1 | -59.4
24 | O=C(NCCNC(=O)c1ccc(Cl)cc1Cl)c1cnccn1 | 6.54

Row | SMILES | hERG current change (%, negative = inhibition) at 1uM [%]
25 | CCOC(=O)c1c(C)[nH]c(C(=O)O)c1C | 11.5
26 | O=C(NCCCn1ccnc1)c1ccc(N2CCCCC2)c([N+](=O)[O-])c1 | -54.1
27 | Cc1cc(C)c2cc(C#N)c(SCC(=O)NCC3CCCO3)nc2c1 (stereo not shown) | -2.04
28 | NS(=O)(=O)c1ccc(CCNC(=O)CN2CCN(Cc3cccc4ccccc34)CC2)cc1 | 8.33
29 | N#Cc1ccccc1OCC(=O)N1N=C(c2cccs2)CC1c1ccco1 (stereo not shown) | -1.57
30 | CCS(=O)(=O)N1CCN(S(=O)(=O)c2ccc3ccccc3c2)CC1 | 13
31 | NNC(=O)C1CC(O)CN1S(=O)(=O)c1ccc(Cl)cc1 (stereo not shown) | 6.56
32 | COc1cc(O)c(C(CCN2CCCCC2)c2ccc3c(c2)OCO3)c(OC)c1 (stereo not shown) | -72.1
33 | CCN(CC)S(=O)(=O)c1cccc(C(=O)Nc2ccccc2)c1 | -0.175
34 | CCn1cc(CN2CCC(n3nccc3NC(=O)c3ccccc3OC)CC2)cn1 | -53.5
35 | O=C(c1nc2ccccn2c1CN1CCCC(OCc2ccccc2)C1)N1CCCC1 (stereo not shown) | -25.7
36 | Nc1nonc1-n1nnc(C(=O)N/N=C/c2ccccc2Cl)c1-c1ccccc1 | 18.9
37 | Clc1ccc(-c2nnc(NCCN3CCCC3)c3ccccc23)cc1 | -55.1
38 | N#Cc1cnn2c(-c3cccc(C(F)(F)F)c3)ccnc12 | 1.86
39 | CC(=O)Nc1ccc(OCC(O)CN2C(C)CCCC2C)cc1.Cl (stereo not shown) | 15.2
40 | COc1ccc(CCNC(=O)C2CCN(C(=O)c3ccc(OC)c(OC)c3)CC2)cc1 | 13.3
41 | O=C(CN1CCCC1)Nc1ccc(Cl)cc1C(=O)c1ccccc1.O=C(O)C(=O)O | 0.588
42 | OCCC1CN(Cc2cccc3nonc23)CCN1Cc1ccsc1 (stereo not shown) | -15.7
43 | Cc1ccc(C)c(S(=O)(=O)N2CCCOC2CNC(=O)C(=O)NC2CC2)c1 (stereo not shown) | 19.9
44 | O=C(O)c1ccccc1C(=O)O | 4.51
45 | Cc1cc2c(cc1C)[n+](C)cn2CC(O)COCC1CC=CCC1.[I-] (stereo not shown) | 11
46 | Cc1ccccc1CCN1CCCC(CN(C)C(=O)C(=O)c2ccco2)C1 (stereo not shown) | -17.7
47 | COC(=O)c1nnn(-c2nonc2N)c1COc1ccc(C=O)cc1OC | -1.8
48 | CC(Sc1nnc(Nc2ccccc2F)s1)C(=O)NC1CC1 (stereo not shown) | 3

Row | SMILES | hERG current change (%, negative = inhibition) at 1uM [%]
49 | CC(=O)N1CCN(CC(=O)Nc2ccc([N+](=O)[O-])cc2Br)CC1 | -60.4
50 | OCCNC(=S)NCCc1ccccc1 | 9.19
51 | Cc1cc(C)nc(/N=C(\N)Nc2ccc(C(C)C)cc2)n1 | -3.29
52 | CCCn1c2ccccc2c2cnn(CC(=O)NC3CCCC(C)C3C)c(=O)c21 (stereo not shown) | 11.4
53 | Cc1sc2ncnc(NCCN3CCOCC3)c2c1C.O=C(O)C(=O)O | 9.44
54 | CCN1CCN(c2nc(-c3ccccc3Cl)nc3ccccc23)CC1.Cl | -39.1
55 | Fc1ccc(-c2[nH]ncc2CN2CCN(c3ccc(F)cc3)CC2)cc1 | -0.0709
56 | COc1cc(/C=N/NC(=O)C2CCN(CC(O)COCc3ccccc3)CC2)cc(OC)c1OC (stereo not shown) | -34.2
57 | COc1ccc(C2=NS(=O)(=O)N(C)C(C(=O)N3CCC(C(N)=O)CC3)=C2)cc1 | -8.49
58 | N=c1c(C(=O)NCc2ccc3c(c2)OCO3)cc2c(=O)n3ccccc3nc2n1Cc1cccnc1 | -51.5
59 | COc1ccc(C(=O)N2CCN(C3CCC(c4ccccc4)CC3)CC2)cc1OC (stereo not shown) | -60.4
60 | Cn1c(C(=O)c2ccccc2[N+](=O)[O-])nc2ccccc21 | -9.27
61 | O=C(NCC1COc2ccccc2O1)c1ccc(NC(=O)c2ccco2)cc1 (stereo not shown) | -1.42
62 | COCCNC(=O)c1ccccc1NC(=O)c1ccccc1N(C)S(=O)(=O)c1ccc(C)cc1 | 8.36
63 | CN(C)CCCNc1ncc(C(F)(F)F)cc1Cl | 10.3
64 | COc1ccc(CCNC(=O)CNS(=O)(=O)c2ccc(Br)s2)cc1OC | 1.45
65 | COc1ccc(C(=O)NCC(=O)OC2CCCCC2=O)cc1 (stereo not shown) | -0.0213
66 | COc1ccc(/C=C(\NC(=O)c2ccc(C)cc2)C(=O)NCCN2CCOCC2)cc1 | -33.3
67 | Cc1ccccc1N1CCN(C2CCCN(C(=O)c3cc(CC(C)C)nn3C)C2)CC1 (stereo not shown) | 5.95
68 | CCc1ccc2oc(-c3ccc(OC)cc3)cc(=[NH+]c3cccc(C(=O)O)c3)c2c1.F[B-](F)(F)F | 4.56
69 | NC(=O)c1nsc(C(=O)N(CC(=O)NCc2ccco2)c2ccccc2F)c1N | 1.03
70 | O=C1C=C(NCc2ccc(Cl)cc2)CC(c2ccco2)C1 (stereo not shown) | -91.3
71 | Cc1ccc(C(=O)N/C(=C\c2ccccc2)C(=O)NCc2cccnc2)cc1 | -41.8
72 | COc1ccc(/C=C/c2cc(=O)c3cc(Cl)ccc3o2)cc1 | 9.88

Row | SMILES | hERG current change (%, negative = inhibition) at 1uM [%]
73 | COc1cc(OC)cc(C(=O)N2CCN(Cc3ccccc3[N+](=O)[O-])CC2)c1.O=C(O)C(=O)O | -7.12
74 | Cc1ccc(C(=O)NC2CCN(CCCC(=O)c3ccc(F)cc3)CC2)cc1 | -72.9
75 | O=C(CN1C(=O)c2ccccc2C1=O)Nc1ccccc1C(=O)NC1CCCCCC1 | 6.73
76 | COc1ccc(CCNC(=O)c2cccc([N+](=O)[O-])c2)cc1OC | 3.3
77 | CCn1c(=O)c(CCC(=O)NCC2CCCO2)c(C)c2c(C)nn(-c3ccc(C)cc3)c21 (stereo not shown) | 19.9
78 | COc1cc(C(=O)NC2CCCCC2)ccc1OC1CCN(C(C)=O)CC1 | 11.4
79 | CC1(C)Cc2c(cnn2-c2ccc(F)cc2)C(NC(=O)C2CCC2)C1 (stereo not shown) | -56.8
80 | COc1ccc(NC(=O)N2CC(C)OC(C)C2)cc1OC (stereo not shown) | 9.39
81 | Cc1cc(NC(=O)NCc2ccccc2)c(=O)n(Cc2ccccc2F)c1 | 7.05
82 | CCCN1CCC(=O)N([C@H](CO)c2ccccc2)CC1 | 9.74
83 | COc1ccc(CCNC(=O)C2CCN(Cc3nc(-c4ccccc4F)oc3C)CC2)cc1OC | -17.3
84 | COc1ccc(C[C@H]2CN3C(=NC[C@@H]3Cc3ccccc3)N2CCNC(=O)c2ccc(C)c(Br)c2)cc1 | -16.7
85 | [Cl-].[NH3+]CCCn1c(C(=O)c2ccc(Cl)cc2)c2ccc(C(F)(F)F)cc2[n+]1[O-] | -80.9
86 | COc1ccc(Nc2nnc(Cc3ccncc3)c3ccccc23)c(OC)c1 | -66.6
87 | CC(C)C(=O)C1=Cc2cc([N+](=O)[O-])ccc2OC1N1CCOCC1 (stereo not shown) | 9.39
88 | CN(CC(=O)Nc1c(Cl)cccc1Cl)C(=O)CNC(=O)c1ccco1 | 8.71
89 | COc1ccc(NC(=O)CNC(c2ccccc2)c2ccccc2)cc1.O=C(O)C(=O)O | 14.5
90 | COc1cccc(/C=N/NC(=O)NC23CC4CC(CC(C4)C2)C3)c1O | 6.53
91 | N#CCCn1cc(C(=O)Nc2ccc(F)cc2)c(-c2ccc([N+](=O)[O-])cc2)n1 | 6.48
92 | CCN1/C(=C/c2ccc3ccccc3[n+]2CC)C=Cc2ccccc21.[Cl-] | -89.5
93 | NC(=O)CC(NC(=O)Cc1cccc2ccccc12)c1ccc(NCCCN2CCCC2=O)c([N+](=O)[O-])c1 (stereo not shown) | 8.49
94 | N#Cc1ccccc1OCCCN1CCC(Cc2ccccc2)CC1.O=C(O)C(=O)O | -83
